An excerpt weighted towards active compounds, which were near 1.2% of everything screened.
Sa RN4220 lethal: kills Staphylococcus aureus RN4220; S. aureus RN4220 growth, OD600, 16 h; inhibition, % (concentration not given with the values); 330,000 compounds, 0.33% hits; AID 1259311; in the data active = inhibition above about 85%
BJeLR lethal: BJeLR cell viability loss | BJeLR (HRASV12) viability, CellTiter-Glo ATP luminescence, 48 h | inhibition, % (concentration not given with the values) | 300,000 compounds, 0.17% hits | AID 1554; in the data active = inhibition above about 50%
SSB-PriA inh: blocks PriA binding to SSB C-terminal tail; AID 1272365; 430,000 compounds, 0.6% hits; inhibition, % at 33 µM; AlphaScreen SSBct-PriA binding, biotinylated peptide; in the data active = inhibition mostly above about 37%, no sharp cut-off; inactive = mostly below about 20%
MazEF act: activators of E. coli MazEF toxin-antitoxin RNase; FAM/BHQ RNA-DNA oligo cleavage fluorescence, 5 h; AID 504720; activation, % at 20 µM; 350,000 compounds, 0.32% hits; in the data active = activation above about 50%
Target sequence (P0AE70 whole entry, looked up): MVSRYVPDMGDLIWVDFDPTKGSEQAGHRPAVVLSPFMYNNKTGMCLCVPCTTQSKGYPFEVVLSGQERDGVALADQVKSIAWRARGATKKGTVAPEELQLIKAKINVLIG
ugtP null kill: kills S. aureus RN4220 lacking UgtP. 330,000 compounds, 0.54% hits. S. aureus RN4220 ugtP deletion, OD600 growth, 16 h. growth inhibition, % (concentration not given with the values); in the data active = growth inhibition above about 68%
A number is an active result; n = inactive; x = not tested or not shown; + = active, no number; ! = a repeat was not active.

SMILES	Sa RN4220 lethal	BJeLR lethal	SSB-PriA inh	MazEF act	ugtP null kill
CCOC(=O)C1=C(O)/C(=C/c2cn(CC(=O)NCC3CCCO3)c3ccccc23)SC1=Nc1ccc(C)cc1 (stereo unspecified)	n	x	n	+	n
Cc1cc(/C=C2\C(=O)NC(=O)N(Cc3ccccc3)C2=O)c(C)n1C1CC1	n	n	n	725	n
O=C(NC(=O)c1ccc(F)cc1)Nc1nc(-c2cccs2)cc(C(F)(F)F)n1	n	n	n	94	n
Cc1csc(N2CCCC2c2nc3cc(C(F)(F)F)ccc3n2CCOCCO)n1 (stereo unspecified)	n	n	47.9	n	n
CCCOc1ccc(Cc2c(Cl)nc(SC)nc2OC)cc1	n	n	n	n	89.2
CCCCCCC(=O)NN=Cc1c(O)n(CCc2ccccc2)c(=O)[nH]c1=O	x	x	n	x	x
CN1CCN(c2cc(N3CCCC3)ccc2[N+](=O)[O-])CC1	x	x	59	x	x
COc1ccccc1NC(=O)NCCc1ccc2c(c1)CCCN2C	x	x	56.0	x	x
CCOc1ccc(NC(=S)NC(=O)c2cnn(CC)c2)c([N+](=O)[O-])c1	n	n	n	n	85
CCCCCC(O)C=CC1C2CC(CO2)C1CC=CCCCC(=O)O (stereo unspecified)	n	x	x	x	n
CCCCN1CC(COCc2ccccc2)Oc2cccc(Oc3cc(C)c(C)c(C)c3)c2S1(=O)=O (stereo unspecified)	x	x	n	n	x
CCSc1ccc(C(=O)Nc2nnc(Cc3cccs3)o2)cc1	x	x	36.0	x	x
CC[C@@H](C)[C@@H]1CN([C@@H](CN2CCC[C@H]2CN2C(N)=NC[C@H]2CC(C)C)C(C)C)C(=N)N1CCc1ccc(Cl)c(Cl)c1	100	x	n	n	100
CC(C)C(CO)N1CCN(Cc2ccccc2)CCC1=O (stereo unspecified)	n	n	n	n	n
CCOC(=O)c1c(C)c(C(=O)N2CCc3ccccc3C2)c(C)n1CC	n	n	39	n	n
COc1cccc(-n2ccnc2SCC(=O)Nc2cc(OC)ccc2OC)c1	n	n	46	n	n
CCOc1ccc(S(=O)(=O)NC)cc1	x	x	n	x	x
Cc1ccc(N=Nc2c(C)nn(-c3ccccc3)c2N)cc1[N+](=O)[O-]	x	x	68.0	x	x
CCN1C=CC=C/C1=C(/C#N)c1nc(-c2ccccc2)cs1	x	x	108.3	x	x
CCN(CC)C(=S)SSC(=S)N(CC)CC	n	n	n	n	99
CCN1CCN(CCNC(=O)c2ccc(/C=C3/Sc4ccccc4N(Cc4ccccc4C)C3=O)cc2)CC1	n	76	n	n	n
CCOc1cccc2sc(N(CCCN(C)C)C(=O)c3ccc(S(=O)(=O)N(C)Cc4ccccc4)cc3)nc12	n	n	38.0!	n	n
Nc1ccc(C(=O)OCC(=O)N2CCOCC2)cc1[N+](=O)[O-]	n	n	n	n	n
CC(C)OC(=O)c1nn2c(C(F)(F)F)cc(-c3ccco3)nc2c1Cl	n	n	n	n	n
S=C(NN=Cc1ccccc1Cl)Nc1ccccc1	n	x	n	x	91
SMILES	Sa RN4220 lethal	BJeLR lethal	SSB-PriA inh	MazEF act	ugtP null kill
CCC[C@@H](CN1CCC[C@H]1CN1C(N)=NC[C@@H]1Cc1ccccc1)N1C[C@@H]([C@H](C)CC)N(CCc2ccc(Cl)c(Cl)c2)C1=N	x	x	n	n	x
CCCCNC(c1ccccc1)c1ccncc1 (stereo unspecified)	n	n	n	n	n
CCN(CC)c1ccc(NC(=O)COc2ccc(-n3cnnn3)cc2)cc1	n	x	n	n	n
Oc1ccccc1Nc1nc(NCc2ccccc2)c2ccccc2n1	n	n	50	57	n
CCOC(=O)C1CN(S(=O)(=O)c2cccs2)c2ccc(CC(=O)OC)cc2O1 (stereo unspecified)	n	n	n	n	n
O=C(NN=Cc1ccc(Br)s1)Nc1ccccc1	n	x	n	x	n
CN(C)c1ccc(C=NN=C(N)N)cc1[N+](=O)[O-]	n	x	n	x	n
COc1nc(SC)nc(Cl)c1Cc1ccc(OC(C)C)cc1	n	n	n	n	92.1
COc1ccc(CN2CCC(N3CCC(C(=O)N4CCOCC4)CC3)CC2)c(F)c1	n	n	n	n	n
COc1ccc(CCNc2cc(C)nc3c(-c4ccccc4OC)cnn23)cc1OC	n	n	n	n	n
COc1cc([N+](=O)[O-])cc2sc(NC(=O)CS(=O)(=O)c3ccccc3)nc12	x	x	n	x	x
O=C(CNCc1ccccn1)Nc1cc(S(=O)(=O)N2CCCCC2)ccc1Cl	n	n	40.5	n	n
C/C(C=NNC(=O)Cc1cccs1)=C\c1ccccc1	n	x	n	x	n
Cn1c(SCc2ccccc2Cl)nc2ccccc21	n	n	n	n	n
COc1ccc(-c2csc(CN3CCN(C(=O)c4ccc([N+](=O)[O-])o4)CC3)n2)cc1	x	x	n	x	x
COc1ccc(-c2nc(N)sc2CC(=O)O)cc1	x	x	n	x	x
COc1ccccc1N(C(=O)CCl)c1cn(C(C)=O)c2ccccc12	n	65.1	n	n	n
CCOC(=O)c1ccc(NC(=O)C2(c3ccc(OC)cc3)CCCC2)cc1	n	n	n	n	n
CCCCCCNC(=O)O[C@H]1C[C@H](C(=O)OC)[C@H](C(=O)OC)C2CN(S(=O)(=O)c3ccc(C)cc3)C[C@@]21O (stereo partly specified)	x	x	x	n	x
CC(=O)Nc1ccc(S(=O)(=O)N[C@@H](C)C(=O)N2CCN(C/C=C/c3ccccc3)CC2)cc1	n	x	n	n	n
Cc1cccc(NC(=O)c2nc[nH]c2C(=O)N[C@@H](C)C(=O)OCc2ccccc2)c1	x	n	n	n	x
COc1ccc(C(=O)N2CCN(c3nccn3-c3ccc(C)cc3)CC2)c(OC)c1	x	x	38	x	x
CCOC(=O)C(NC(=O)c1ccccc1F)(Nc1cc(C)on1)C(F)(F)F (stereo unspecified)	n	n	n	n	n
O=C(CN1CCOCC1)Nc1ncc(Cc2ccccc2Cl)s1	n	n	n	n	n
CCN1C(=Cc2cc[n+](C)cc2)C=Cc2cc(C)ccc21	x	x	n	x	x
SMILES	Sa RN4220 lethal	BJeLR lethal	SSB-PriA inh	MazEF act	ugtP null kill
O=C(N/N=C/c1ccc([N+](=O)[O-])o1)c1cc2ccccc2o1	x	68	n	n	x
Cc1cc(C)c(-c2csc(NC(=O)c3n[nH]c(=O)c4ccccc34)n2)c(C)c1	n	n	n	n	n
Cc1ccc(-c2csc(NC(=O)c3ccco3)n2)cc1C	n	n	n	n	n
CCc1ccccc1NC(=O)CSc1nc2cc(C(=O)NCC3CCCO3)ccc2c(=O)n1CC1CCCO1 (stereo unspecified)	x	x	x	n	x
CCOc1ccccc1C(=O)NCCn1ccnc1-c1ncccn1	x	x	55.0	x	x
CCOC(=O)c1c(NC(=O)/C=C/c2ccc3c(c2)OCO3)sc(C)c1CC	x	n	n	n	x
O=C(O)c1cc(-n2ccnc2)ccn1	x	x	72	x	x
N#Cc1nc(COc2ccccc2F)oc1NCCc1ccccc1	n	n	43	n	n
CCS(=O)(=O)c1ccc(C(=O)Nc2nc(-c3cc4cc(OC)ccc4o3)cs2)cc1	x	x	n	x	x
c1ccc(N2CCN(c3nc(NCc4ccco4)c4ccccc4n3)CC2)cc1	n	n	40	n	n
CCOc1ccccc1N(C(=O)c1ccccc1Cl)C1=NC(C)(C)CS1	n	n	n	n	n
CC(=Cc1ccc(C(=O)O)cc1)c1ccc2c(c1)C(C)(C)CCC2(C)C	n	x	x	x	98.8
CC(=O)c1ccc(N=Nc2ccc(N(C)C)cc2)cc1	n	n	n	n	n

From PubChem
